The values below come from PubChem BioAssay (Tox21).

Values joined by “and” are separate entries in the source; they are usually repeats but may differ in a detail not shown here. Identical values can stand only once. Results filed as inconclusive are left out. A call without a number means that no potency is given here. Active and inactive are the calls of the source. Calls follow the shape of the dose curve; as a rule, active = well fitted cell-killing curve with a large enough effect in the repeat runs; inconclusive = weak or mixed curves, or effect the other way; inactive = flat fitted curve, though single readings scatter.
Potency is read from the fitted curve at half-maximal effect.

This assay can be described thus: qHTS RealTime-Glo MT Cell Viability Assay in HEK293 cells - 8 hour (AID 1224887). Also: nearly all actives have a fitted effect of over 50% in size. The settings on record: RealTime-Glo luminescence; series mostly up to 76.8 µM. An excerpt:
U.S. Tox21 Program National Center for Advancing Translational Sciences [NCATS] NIH Chemical Genomics Center [NCGC] U.S. Environmental Protection Agency [EPA] National Institutes of Environmental Health Sciences [NIEHS] National Toxicology Program [NTP] U.S. Food and Drug Administration [FDA] Tox21 Assay Overview: Measure of cell viability is critical in the cell-base assay. Analysis of cell viability is necessary for the characterization of cell responses to cytotoxic drugs and environmental stress. A RealTime-Glo MT Cell Viability Assay to monitor cell viability in real time of continues cell culture during 40 hours of compound treatment was used to screen Tox21 10K library compounds in Hek293 cells. The RealTime-Glo MT Cell Viability Assay is a nonlytic, homogeneous, bioluminescent method to measure cell viability in real time using a simple, plate-based method. The assay involves adding NanoLuc luciferase and a cell-permeant prosubstrate to cells in culture. Viable cells reduce the proprietary prosubstrate to generate a substrate for NanoLuc luciferase. This substrate diffuses from cells into the surrounding culture medium, where it is rapidly used by the NanoLuc Enzyme to produce a luminescent signal. The signal correlates with the number of viable cells, making the assay well suited for cytotoxicity studies.
Tox21 Assay Protocol Summary: The mixture of Hek293 cell suspension and reagents were dispensed at 600cells/6 ul/well in 1536-well tissue culture treated black solid bottom plates using a Multidrop dispenser. After the assay plates were incubated at a 37 C/5% CO2 incubator for 5 hours, 23 nL of compounds dissolved in DMSO, positive and negative controls was transferred to the assay plate by a pintool work station. The plates were incubated at 37 C for 40 hours. The luminescence intensity were measured at 0h, 8h, 16h, 24h, 32h and 40h time points using ViewLux plate reader during compound treatment.
Turning to `O=Cc1ccccc1O`, the Potency entry is “inactive”. Next, `OCCO`: “inactive”; `CC(C)OB(OC(C)C)OC(C)C`: “inactive”.

As for `CN(C)CCC=C1c2ccccc2CCc2ccccc21`, the Potency entry was “inactive”. Turning to `Oc1ccc(O)cc1`, the Potency entry is “inactive”.

As to `CCCc1c(OCCCCc2nn[nH]n2)ccc(C(C)=O)c1O`, the Potency result is “inactive”. Next, `Cc1c(OCC(F)(F)F)ccnc1CS(=O)c1nc2ccccc2[nH]1` (stereo not given): 21.9 µM (active) and 23.9 µM (active); `OC1CCCCCCCCCCC1`: “inactive”; `Nc1ccc(Cl)cc1Cl`: “inactive”. For the molecule `CC(C)CC(C)(O)C#CC(C)(O)CC(C)C` (stereo not given), the Potency entry is “inactive”. `O=C(/C=C/C=C/c1ccc2c(c1)OCO2)N1CCCCC1`: the Potency result is “inactive”. `Clc1nc(Cl)c(Cl)c(Cl)c1Cl`: the Potency result was “inactive”. With `CC(C)=CCC/C(C)=C\CO`, the Potency entry is “inactive”. Next, `O=C(c1ccccc1)c1ccc(O)cc1O`: “inactive”; `CCCCOCCOCCO`: “inactive”; `CN(C)CCN(Cc1cccs1)c1ccccn1`: “inactive”. The value for `c1ccc2c(c1)c1cccc3ccc4cccc2c4c31` was “inactive”. As to `CC(C)OC(=O)C(C)(C)Oc1ccc(C(=O)c2ccc(Cl)cc2)cc1`, the Potency was 24.5 µM (active) and 16.9 µM (active). For the molecule `O=c1oc(=O)c2cc3c(=O)oc(=O)c3cc12`, the Potency result was “inactive”. With `CCC(C)c1ccccc1O` (stereo not given), the Potency result is “inactive”. In the case of `CN1C(C(=O)Nc2ccccn2)=C(O)c2ccccc2S1(=O)=O`, the Potency entry was “inactive”. Next, `Cc1ccc(C)c(O)c1C`: “inactive”; `CC(C)(C)NC(=O)[C@H]1CC[C@H]2[C@@H]3CC[C@H]4NC(=O)C=C[C@]4(C)[C@H]3CC[C@]12C`: “inactive”. The value for `OC(CCl)CCl` was “inactive”. In the case of `Nc1ncnc2nc[nH]c12`, the Potency result was “inactive”. Next, `NNc1ccc(C(=O)O)cc1`: “inactive”; `Cc1ccc(C(=O)c2cc(O)c(O)c([N+](=O)[O-])c2)cc1`: “inactive”; `CC(=O)C1(C)CC2=C(CCCC2(C)C)CC1C` (stereo not given): “inactive”. The value for `O=C1OC2(c3cc(Br)c(O)c(Br)c3Oc3c2cc(Br)c(O)c3Br)c2c(Cl)c(Cl)c(Cl)c(Cl)c21` was “inactive”; that for `c1ccc2cc(Nc3ccc(Nc4ccc5ccccc5c4)cc3)ccc2c1` was “inactive”. Consider `CC(CCC(=O)O)(c1ccc(O)cc1)c1ccc(O)cc1`, for which the Potency result is “inactive”. Regarding `CCOCCOCCO`, the Potency result was “inactive”. As for `CCCCC/C=C/C=C/C=O`, the Potency entry is “inactive”. The value for `NC=O` was “inactive”; that for `CNCCCC12CCC(c3ccccc31)c1ccccc12` was “inactive”; that for `O=[N+]([O-])c1ccc2c(c1)Cc1ccccc1-2` was “inactive”. The value for `O=C=Nc1ccc(Cc2ccc(N=C=O)cc2)cc1` was “inactive”; that for `c1cc(-c2ccncc2)ccn1` was “inactive”. The value for `Cc1[nH]c(=O)c(C#N)cc1-c1ccncc1` was “inactive”; that for `Cc1ncc[nH]1` was “inactive”.
